CYP2C19 inh – blockers of cytochrome P450 2C19 activity – biochemical, luminescence, ADME assay, primary screen; P33261; CYP2C19 Supersomes, luciferin-H EGE luminescence, 30 min; inhibition, % at 5 µM; 96,000 compounds, 21% hits;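 active = CYP2C19 inhibition above a set limit at 5 µM in the primary screen, cut at about 50% in these data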
CYP2C9 activ – human CYP2C9 activators, primary screen, biochemical, luminescence; Cytochrome P450 2C9 (Homo sapiens), P11712; activation factor at 5 µM; recombinant CYP2C9, luciferin-H conversion; active compounds read high; factor 1 = untreated enzyme, 0 = blocked; AID 1024, 2008; 96,000 compounds, 1.4% hits;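 active = activation factor of 2 or more for CYP2C9 at a 5 µM dose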
CYP2C19 activ – human CYP2C19 activators, primary screen, biochemical, luminescence; Cytochrome P450 2C19 (Homo sapiens), P33261; recombinant CYP2C19, luciferin-H EGE luminescence; active compounds read high; 0 = fully inhibited enzyme, 1 = untreated enzyme; activation factor at 5 µM; 96,000 tested, under 10 active; AID 1025, 2008;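 active = activation factor of at least 2 at 5 µM in the primary screen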
CYP2C9 inh – blockers of cytochrome P450 2C9 activity – biochemical, luminescence, ADME assay, primary screen; CYP2C9 Supersomes, luciferin-H conversion; inhibition, % at 5 µM; 96,000 compounds, 20% hits; AID 777, 2007;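 active = blocking of liver enzyme CYP2C9 beyond about 50% at 5 µM, limit read from the data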
Cav3 T inh – Cav3.2 calcium influx blockers – cell-based, Fluo-4 calcium fluorescence, FDSS, MLSMR library, primary screen. Voltage-dependent T-type calcium channel subunit alpha-1H (Homo sapiens), O95180. Cav3.2-expressing cells; active compounds read low. B-score at 10 µM. 100,000 compounds, 4% hits;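 active = single-dose well whose peak fluorescence ratio is a statistical outlier from its plate by either plate-standardised score or position-corrected B-score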
Hits are given with their value; - = inactive; . = no result given. Rows were chosen to be rich in hits. Some 27% of all compounds tested hit in one or more screens of this group.

SMILES	CYP2C19 inh	CYP2C9 activ	CYP2C19 activ	CYP2C9 inh	Cav3 T inh
CC1(C(=O)O)CCC(C(=O)Nc2ccc(S(N)(=O)=O)cc2)C1(C)C (configuration not stated)	-	-	-	-	-
COCCCNC(=S)NC1CC2CCCC(C1)N2Cc1ccco1 (configuration not stated)	-	-	-	-	-
COc1ccc(N2CCN(c3oc(COc4ccccc4Cl)nc3C#N)CC2)cc1	-	-	-	56	-
N#Cc1cc2c(=O)n3ccccc3nc2n(CCCn2ccnc2)c1=N	70.7	-	-	77.6	-
CCN(CC)S(=O)(=O)c1ccc(S(=O)(=O)Nc2cc3c(cc2C(C)=O)OCO3)cc1	52	-	-	97	-
COc1ccc(Cc2c(O)nc(SCC(=O)N3CCCCCC3)[nH]c2=O)cc1	.	.	.	.	-
CCn1c(SC(=O)NC2CCCCC2)nnc1-c1cccs1	53	-	-	-	-
COc1ccc(CN2CC34C=CC(O3)C(C(=O)O)C4C2=O)cc1 (configuration not stated)	-	-	-	-	-
Nc1nc(-c2ccccc2)nc(-c2ccccc2O)n1	.	.	.	.	-
CCCn1nnc(NC(=O)c2cc(Br)cc(Br)c2OC)n1	83	-	-	-	-
COc1cccc(/C(C#N)=C/c2c(-c3ccc(Cl)cc3)nc3c(C)cccn23)c1	55.1	-	-	70.1	-
Cc1c(C(=O)OCc2ccccc2)nnn1-c1nonc1N	99.3	-	-	-	-
O=C(CSC1=NCCS1)Nc1cccc2ccccc12	-	-	-	-	.
C=CCn1c(CCNC(=O)c2cccs2)nnc1SCC(=O)c1ccc(Br)cc1	51	-	-	72	-
CC1CCN(C(=O)/C(=C/c2ccccc2Cl)c2ccccc2)CC1	-	-	-	-	-9.06
Cc1cc(Cl)ccc1NC(=S)Nc1cccnc1	54	-	-	-	-
Cc1ccc(C(=O)N(c2c(C)n(C)n(-c3ccccc3)c2=O)C(C)C)cc1	-	-	-	-	-
CCN(Cc1ccccc1)C(c1cc2ccc(C)cc2[nH]c1=O)c1nnnn1CCOC (configuration not stated)	-	-	-	55.2	-
CC1(C)CC(O)(CCNCc2ccc3c(c2)OCO3)CCO1 (configuration not stated)	-	-	-	-	-
COc1cc(NC(=O)C2CCCN2S(=O)(=O)c2ccc3c(c2)CCC(=O)N3)cc(OC)c1 (configuration not stated)	-	-	-	60	-
Cc1cc(C)c(S(=O)(=O)c2ccccc2)c(OC(=O)c2ccc(Cl)cc2Cl)n1	-	-	-	-	-
Cc1c(C(N)=O)c(N)c(C(=O)c2ccccc2)n1-c1ccccc1	-	-	-	-	-
COc1ccc(Nc2nc(-c3cccs3)cs2)cc1	-	-	-	-	-
COC(=O)C(Cc1ccc(O)cc1)NC(=O)C(C)Oc1ccccc1 (configuration not stated)	94	-	-	58	-
CCOC(=O)CSC1=C(C#N)C(=O)NC2(CCCCC2)S1	-	-	-	61	-
SMILES	CYP2C19 inh	CYP2C9 activ	CYP2C19 activ	CYP2C9 inh	Cav3 T inh
O=C(Nc1ccn(Cc2ccccc2F)n1)c1ccc(COc2ccc(Br)cc2)cc1	-	-	-	-	-4.6
CC(C)(C)C(=O)Cn1ncc(NC2CC2)c(Br)c1=O	62	-	-	-	-
Cc1nn(CC(=O)NCc2cccc3ccccc23)c(=O)c2ccccc12	-	2.2	-	-	-
CCCn1nnc(NC(=O)c2ccc(Br)cc2)n1	56	-	-	-	-
COc1ccccc1NC(=O)CSc1nnc(CC(=O)Nc2cccc(C(F)(F)F)c2)n1C	50.9	-	-	-	-
Cc1ccc(S(=O)(=O)NCC(=O)OC2CCOC2=O)cc1 (configuration not stated)	-	-	-	-	-
Cc1cc(Br)cc(C)c1NC(=S)NC(=O)CC(C)C	-	-	-	-	.
Cc1ccc(C)c(-n2c(C)cc(/C=N/NC(=O)c3c(C)nc4cc(C)ccn34)c2C)c1	.	.	.	.	-
O=C(Nc1ccccc1N1CCN(C(=O)c2ccc(Cl)cc2)CC1)c1ccc(Br)cc1	66	-	-	82	-
O=C1NC(=S)SC1=C1CCCCCC1	-	-	-	-	-
CC(C)OC(=O)c1nn2c(C(F)(F)F)cc(-c3ccc(Br)o3)nc2c1Br	-	-	-	-	-
CCn1nnnc1-c1ccc(OC)c(S(=O)(=O)N2CCCCC2)c1	-	-	-	-	-
COc1ccc(OC)c(C2CC(=O)N3CN(c4ccc(C)c(Cl)c4)CSC3=C2C#N)c1 (configuration not stated)	54	-	-	96	-
CCN(CC)S(=O)(=O)c1cc(C(=O)Nc2cccnc2)ccc1Cl	-	-	-	-	-
CCc1ccc(C2CC(c3ccccc3)n3ncnc3N2)cc1 (configuration not stated)	88	-	-	-	-
CCCCCOP(=O)(OCCCCC)C1(NS(=O)(=O)c2ccccc2)C=CC(=O)c2ccccc21 (configuration not stated)	-	-	-	56	-
O=C(NC1=NCCS1)C12CC3CC(C1)CC(C(=O)NC1=NCCS1)(C3)C2	-	-	-	-	-
CC(=O)N1CCN(c2nc(C)nc3sc4c(c23)CCC(C)C4)CC1 (configuration not stated)	83	-	-	86	-
O=c1[nH][nH]c(-c2ccccc2)c1C=Nc1ccccc1Cl	88.1	-	-	-	-
CC(=O)N(CC(=O)O)c1ccccc1C(=O)O	-	-	-	-	-
COC(=O)C(Cc1c[nH]c2ccccc12)NC(=O)C(C)C (configuration not stated)	-	-	-	-	-
CCOC(=O)C1CCN(C(=O)COC(=O)c2ccc(Br)o2)CC1	-	-	-	-	-
O=C(c1ccco1)N1CCN(C(=O)c2cnn3c(C(F)(F)F)cc(-c4cccs4)nc23)CC1	-	-	-	-	-
CCOc1cc(NS(=O)(=O)c2ccccc2)c(OCC)cc1NC(=O)c1ccco1	-	-	-	-	-
COC(=O)c1ccc(CSc2nnc(CNC(=O)c3ccccc3F)o2)o1	-	-	-	-	-
C=CCn1c(SCc2ccc3nonc3c2)nnc1-c1cccs1	99	-	-	76	-
CCCn1c2ccccc2c2nc3ccccc3nc21	53.9	-	-	68.6	-
O=C(CSc1nn(-c2ccccc2)c(=S)s1)NC(=O)NCc1ccco1	-	-	-	-	-
COc1cccc(-c2cc(C(=O)Nc3cc(C)nn3-c3ccccc3)no2)c1	-	-	-	-	-

From PubChem BioAssay
